KCNQ2 block: rat KCNQ2 potassium channel inhibitors, primary screen, cell-based, CHO-K1, FluxOR thallium flux, B-score. Potassium voltage-gated channel subfamily KQT member 2 (Rattus norvegicus), O88943. 20 min; hits give low values. B-score at 10 µM. actives 1.1% (n = 310,000);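 active = fluorescence ratio B-score at most minus 3 library SDs, with starting brightness B-score within 2 library SDs, cut at about -5.5 in these data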
KCNQ2 enhance: potentiators of rat KCNQ2 potassium channel. CHO-K1 KCNQ2, FluxOR thallium flux fluorescence; hits give high values. B-score at 10 µM. actives 0.54% (n = 310,000). AID 2239, 2010;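 active = fluorescence ratio B-score at least 3 SD of library B-scores, with initial fluorescence B-score within 3 of them, cut at about 5.3 in these data; same plate scores as AID 2156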;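 also: B-score of peak minus minimum over baseline fluorescence ratio after K+ and Tl+ stimulus; positive B-score means potentiation of KCNQ2 with more thallium influx and brighter signal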
Kir21 confirm: mouse Kir2.1 channel blockers, retest, confirmation, cell-based, FluxOR thallium flux, duplicate | shares compounds with KCNQ2 enhance | Kir2.1-expressing cells, FluxOR thallium flux fluorescence; hits give low values | Tl flux remaining, % of negative control (hits give low values), % at 10 µM | actives 41% (n = 2,300) | AID 2032, 2009;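 active = Primary-screen hit whose thallium flux fell at least 3 control SD below untreated wells in both duplicates, with normal baseline fluorescence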;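 also: 0% = blank wells without stimulus and 100% = stimulated no-compound controls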
HEK293 Tl flux: parental HEK293 activity in Kir2.1 inhibitor counter-screen | shares compounds with KCNQ2 enhance | parental HEK293 cells, FluxOR thallium flux fluorescence; 0% = unstimulated blank wells | FluxOR signal as % of negative control (100 = no effect), % at 10 µM | actives 19% (n = 2,300) | AID 2105;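 active = dye signal at least 3 control SD above or below untreated wells in both duplicates, raw fluorescence within 3, either direction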;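 also: percent is based on the flux ratio of peak minus minimum fluorescence over baseline F0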
CHO-K1 ctr: nonspecific thallium flux increase in parental CHO-K1, confirmation, counter-screen for KCNQ2 potentiator project, cell-based, FluxOR thallium flux, duplicate | shares compounds with KCNQ2 enhance | parental CHO-K1 cells, FluxOR thallium flux fluorescence; zero = vehicle mean+3SD, 100% = vehicle-minus-blank window | activity increase over 3SD of controls, % at 10 µM | actives 43% (n = 1,200) | AID 2282, 2010;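 active = signal rise of at least 3 SD above the untreated control mean, in both duplicate wells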;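 also: counter screen of KCNQ2 potentiator hits so any rise reflects channel-independent effects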
KCNQ1 sel pot: human KCNQ1 channel potentiation off-target, confirmation, selectivity assay for KCNQ2 potentiator project, cell-based, CHO, FluxOR thallium flux. shares compounds with KCNQ2 enhance. CHO KCNQ1 stable, FluxOR thallium flux fluorescence; beyond 3SD, as % of vehicle-control signal. activation over 3SD threshold, % at 10 µM. actives 28% (n = 1,200);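 active = fluorescence ratio rise of at least 3 SD of vehicle wells above their mean, in both replicate wells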;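 also: 0% = vehicle mean plus 3 SD and 100% = vehicle minus unstimulated blank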
KCNQ2 pot conf: rat KCNQ2 channel potentiators, confirmation, cell-based, CHO, FluxOR thallium flux, duplicate; potentiation, less the hit threshold, % at 10 µM; actives 68% (n = 1,200); CHO-KCNQ2 cells, FluxOR thallium flux fluorescence; AID 2287, 2010; shares compounds with KCNQ2 enhance;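 active = fluorescence ratio rising 3 SD or more over the vehicle control mean in both replicates, plus primary screen hit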;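 also: peak minus minimum thallium fluorescence divided by baseline after K/Tl stimulus; 0% = vehicle mean plus 3 SD and 100% = vehicle minus unstimulated blank difference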
Kir21 spec: mouse Kir2.1 channel activation off-target, confirmation, selectivity assay for KCNQ2 potentiator project, cell-based, HEK293, FluxOR thallium flux; shares compounds with KCNQ2 enhance; HEK293 Kir2.1, FluxOR thallium flux fluorescence; activity over 3SD threshold, % at 10 µM; actives 2% (n = 1,200);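 active = fluorescence ratio rise of at least 3 SD above the vehicle-control mean, seen in both replicates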;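 also: 0% = vehicle mean plus 3 SD and 100% = vehicle minus no-stimulus blank window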
KCNQ2 W236L pot: potentiators of retigabine-insensitive KCNQ2 W236L, mechanism study for KCNQ2 potentiator project, cell-based, rat KCNQ2 W236L, CHO, automated patch clamp; actives 10% (n = 940); current increase over 3SD of negative controls (%), hits give high values, % at 25 µM; automated patch clamp current; shares compounds with KCNQ2 enhance;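 active = current increase at least 3 SD of the untreated controls above them in both duplicate recordings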
Target sequence (O88943 whole entry W236L, looked up): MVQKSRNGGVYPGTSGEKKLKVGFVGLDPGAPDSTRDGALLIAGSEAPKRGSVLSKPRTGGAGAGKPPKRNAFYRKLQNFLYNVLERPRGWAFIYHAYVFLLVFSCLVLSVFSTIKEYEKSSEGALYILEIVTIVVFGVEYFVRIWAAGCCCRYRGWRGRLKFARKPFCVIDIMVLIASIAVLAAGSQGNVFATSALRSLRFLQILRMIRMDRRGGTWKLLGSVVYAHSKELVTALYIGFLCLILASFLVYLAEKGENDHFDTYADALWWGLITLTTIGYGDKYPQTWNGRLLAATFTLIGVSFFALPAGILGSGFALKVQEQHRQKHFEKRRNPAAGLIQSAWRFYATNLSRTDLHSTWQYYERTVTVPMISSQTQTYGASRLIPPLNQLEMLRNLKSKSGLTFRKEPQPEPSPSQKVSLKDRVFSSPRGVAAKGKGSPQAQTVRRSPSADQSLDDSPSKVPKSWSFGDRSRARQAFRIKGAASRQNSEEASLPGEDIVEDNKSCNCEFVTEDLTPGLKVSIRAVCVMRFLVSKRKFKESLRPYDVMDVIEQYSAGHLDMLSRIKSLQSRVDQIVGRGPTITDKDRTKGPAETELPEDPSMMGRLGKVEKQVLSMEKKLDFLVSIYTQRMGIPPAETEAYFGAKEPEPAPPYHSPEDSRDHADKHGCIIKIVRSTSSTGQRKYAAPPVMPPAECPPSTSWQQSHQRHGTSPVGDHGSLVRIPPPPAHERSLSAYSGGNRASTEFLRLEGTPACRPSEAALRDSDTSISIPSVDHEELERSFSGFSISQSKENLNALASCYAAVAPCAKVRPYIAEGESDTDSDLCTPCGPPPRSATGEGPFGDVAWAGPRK
An asterisk follows results filed as active. A selection: hits, their analogues and other compounds. The true share with any hit is near 1.6%.

What do the screens show for `CCCCC[C@H]1CN(Cc2ccccc2)C(=O)[C@@H]1CC(=O)NCc1ccc(OC)cc1`?
KCNQ2 block: inactive

What do the screens show for `CCCCN(C)C(=O)c1cc2c(s1)-c1ccccc1S(=O)(=O)C2`?
KCNQ2 block: inactive

How did COc1cc(S(=O)(=O)N2CCCN(C)CC2)ccc1NC(C)=O do in these assays?
KCNQ2 block: inactive

What do the screens show for `O=C(CCN1CCOCC1)c1ccc(Cl)cc1`?
KCNQ2 block: inactive

Results for CCCCN(C(=O)c1cc(Cl)nc2ccccc12)c1c(N)n(CCCC)c(=O)[nH]c1=O ?
KCNQ2 block: inactive; KCNQ2 enhance: 1.1

Results for CCC(C)(C)c1nnc(NC(=O)CCC2CCCCC2)s1 ?
KCNQ2 block: inactive; KCNQ2 enhance: 0.75

What do the screens show for `Cc1ccc(NC(=S)NCc2ccc(F)cc2)c(C)c1`?
KCNQ2 block: inactive; KCNQ2 enhance: 5.5*; Kir21 confirm: inactive; HEK293 Tl flux: inactive; CHO-K1 ctr: -7; KCNQ1 sel pot: -8; KCNQ2 pot conf: 42*; Kir21 spec: -53; KCNQ2 W236L pot: inactive

How did NNC(=O)c1nc(Cl)c(Cl)c(N)c1Cl do in these assays?
KCNQ2 block: inactive

Results for O=c1c2cc(Br)ccc2nc(-c2ccc([N+](=O)[O-])cc2)n1O ?
KCNQ2 block: inactive; KCNQ2 enhance: 9.8*; Kir21 confirm: inactive; HEK293 Tl flux: 383%*; CHO-K1 ctr: -4; KCNQ1 sel pot: 65*; KCNQ2 pot conf: 51*; Kir21 spec: -19; KCNQ2 W236L pot: inactive

How did COc1ccc(C2CC(c3ccccc3)Nc3nc(NC(=O)c4ccco4)nn32)cc1 (configuration not stated) do in these assays?
KCNQ2 block: inactive; KCNQ2 enhance: 0.64

How did CC1(C)Cc2c(c(N3CCOCC3)nc3snc(NC(=O)c4ccccc4)c23)CO1 do in these assays?
KCNQ2 block: inactive; KCNQ2 enhance: 8.6*; Kir21 confirm: inactive; HEK293 Tl flux: inactive; CHO-K1 ctr: -13; KCNQ1 sel pot: -15; KCNQ2 pot conf: 28*; Kir21 spec: -18; KCNQ2 W236L pot: inactive

Results for CCc1ccc(OCC(=O)NNC(=O)c2cc(S(=O)(=O)N(C)C)ccc2N2CCCC2)cc1 ?
KCNQ2 block: inactive; KCNQ2 enhance: 0.12

Results for O=C(NCc1ccccc1)c1cccc(COc2cc(Cl)ccc2Cl)c1 ?
KCNQ2 block: inactive

What do the screens show for `CC(NCCC(c1ccccc1)c1ccccc1)c1ccccc1` (configuration not stated)?
KCNQ2 block: inactive; KCNQ2 enhance: 0.97; Kir21 confirm: 44%*; HEK293 Tl flux: inactive

How did Cc1ccc(CC(=O)NCC2CCCCC2)cc1 do in these assays?
KCNQ2 block: inactive; KCNQ2 enhance: 7.5*; Kir21 confirm: inactive; HEK293 Tl flux: inactive; CHO-K1 ctr: 47*; KCNQ1 sel pot: -26; KCNQ2 pot conf: -11; Kir21 spec: -23

What do the screens show for `Cc1cccc(C(C(=O)NC2CCCCC2)N(C(=O)c2csnn2)C2CC2)c1` (configuration not stated)?
KCNQ2 block: inactive; KCNQ2 enhance: 1.3

What do the screens show for `COCCCNC(=O)c1cc(Nc2ccc(OC)cc2OC)nc2ccccc12`?
KCNQ2 block: inactive; KCNQ2 enhance: 0.01

Results for Cc1ccc(S(=O)(=O)N(C)c2ccc(C(=O)Nc3ccccc3C(=O)N3CCOCC3)cc2)cc1 ?
KCNQ2 block: inactive; KCNQ2 enhance: 1.4

Results for CCCc1nc2oc3c(NCCN(C)C)ncnc3c2c2c1CCCC2 ?
KCNQ2 block: inactive; KCNQ2 enhance: 5.4*; Kir21 confirm: inactive; HEK293 Tl flux: inactive; CHO-K1 ctr: -16; KCNQ1 sel pot: -4; KCNQ2 pot conf: 51*; Kir21 spec: -57; KCNQ2 W236L pot: inactive

Results for Cc1ccc(C)c(CN2CCC(CNC(=O)Nc3cccc(Cl)c3C)CC2)c1 ?
KCNQ2 block: inactive; KCNQ2 enhance: 5.3*; Kir21 confirm: inactive; HEK293 Tl flux: inactive; CHO-K1 ctr: -1; KCNQ1 sel pot: -14; KCNQ2 pot conf: 0; Kir21 spec: -46; KCNQ2 W236L pot: inactive

How did Cc1cc(=O)[nH]c(N/N=C/c2cn(CCC#N)nc2-c2ccccc2)n1 do in these assays?
KCNQ2 block: inactive; KCNQ2 enhance: 1.8

How did O=C(O)c1ccc(S(=O)(=O)N2CCCc3ccccc32)cc1 do in these assays?
KCNQ2 block: inactive

Results for Cc1ccccc1OCC(O)CN1C(=O)c2ccccc2C1=O (configuration not stated) ?
KCNQ2 block: inactive

Results for CCC(=O)NC(=S)NNC(=O)c1ccccc1[N+](=O)[O-] ?
KCNQ2 block: inactive

Results for CC(=O)Nc1nn(C)c2nc3ccc(C)cc3cc12 ?
KCNQ2 block: inactive; KCNQ2 enhance: 0.16

Results for COc1ccc(C(CNC(=O)c2ccc(Cl)c(NC(=O)c3cccs3)c2)N2CCCC2)cc1 (configuration not stated) ?
KCNQ2 block: inactive; KCNQ2 enhance: 1.2

Results for COc1cc2c(C(=O)N3CCN(C)CC3)c(C)n(-c3ccccc3)c2cc1Br ?
KCNQ2 block: inactive

Results for O=C(NC(=S)NCc1ccccc1)c1ccc(Br)o1 ?
KCNQ2 block: inactive; KCNQ2 enhance: 13*; Kir21 confirm: inactive; HEK293 Tl flux: 330%*; CHO-K1 ctr: -11; KCNQ1 sel pot: -19; KCNQ2 pot conf: 53*; Kir21 spec: -31; KCNQ2 W236L pot: inactive
